# Test results as given in the supplement of paper PMC4466140.
# Target: AgAbp1
# Assay: SPOT peptide array binding signal intensity (averaged, normalized) (arbitrary units (background-subtracted, floor 0; scale differs between SH3 domains)); higher = stronger binding of the SH3 domain to the peptide
# Method in brief: (§1)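 The binding signal is the normalized, background-subtracted spot intensity averaged over replicates; its arbitrary units differ between domains. It was obtained by incubating 10 μg/ml GST-fused SH3 domains from four yeast species overnight at 4°C in TBS-based blocking buffer on cellulose membranes with synthetic 15-mer peptides, cysteines replaced by serines, then detecting with anti-GST antibody, HRP anti-mouse secondary and luminol.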
row,Binder,SPOT peptide array binding signal intensity
1,RVRKTHVPASKRPSG,81.5

# Target: AgBbc1
# Assay: as above
# Method in brief: as §1
row,Binder,SPOT peptide array binding signal intensity
1,RVRKTHVPASKRPSG,105

# Target: AgBem1-D1
# Assay: as above
# Method in brief: as §1
row,Binder,SPOT peptide array binding signal intensity
1,RVRKTHVPASKRPSG,48.5

# Target: AgBzz1-D1
# Assay: as above
# Method in brief: as §1
row,Binder,SPOT peptide array binding signal intensity
1,RVRKTHVPASKRPSG,2

# Target: AgBzz1-D2
# Assay: as above
# Method in brief: as §1
row,Binder,SPOT peptide array binding signal intensity
1,RVRKTHVPASKRPSG,≤ 0

# Target: AgCyk3
# Assay: as above
# Method in brief: as §1
row,Binder,SPOT peptide array binding signal intensity
1,RVRKTHVPASKRPSG,1

# Target: AgFus1
# Assay: as above
# Method in brief: as §1
row,Binder,SPOT peptide array binding signal intensity
1,RVRKTHVPASKRPSG,118

# Target: AgHof1
# Assay: as above
# Method in brief: as §1
row,Binder,SPOT peptide array binding signal intensity
1,RVRKTHVPASKRPSG,7

# Target: AgHse1
# Assay: as above
# Method in brief: as §1
row,Binder,SPOT peptide array binding signal intensity
1,RVRKTHVPASKRPSG,210

# Target: AgLsb1
# Assay: as above
# Method in brief: as §1
row,Binder,SPOT peptide array binding signal intensity
1,RVRKTHVPASKRPSG,0.75

# Target: AgLsb4
# Assay: as above
# Method in brief: as §1
row,Binder,SPOT peptide array binding signal intensity
1,RVRKTHVPASKRPSG,18

# Target: AgMyo5
# Assay: as above
# Method in brief: as §1
row,Binder,SPOT peptide array binding signal intensity
1,RVRKTHVPASKRPSG,≤ 0

# Target: AgNbp2
# Assay: as above
# Method in brief: as §1
row,Binder,SPOT peptide array binding signal intensity
1,RVRKTHVPASKRPSG,91

# Target: AgRvs167
# Assay: as above
# Method in brief: as §1
row,Binder,SPOT peptide array binding signal intensity
1,RVRKTHVPASKRPSG,1

# Target: AgSho1
# Assay: as above
# Method in brief: as §1
row,Binder,SPOT peptide array binding signal intensity
1,RVRKTHVPASKRPSG,5

# Target: AgSla1-D1-D2
# Assay: as above
# Method in brief: as §1
row,Binder,SPOT peptide array binding signal intensity
1,RVRKTHVPASKRPSG,18

# Target: AgSla1-D3
# Assay: as above
# Method in brief: as §1
row,Binder,SPOT peptide array binding signal intensity
1,RVRKTHVPASKRPSG,1.5

# Target: CaAbp1-D1
# Assay: as above
# Method in brief: as §1
row,Binder,SPOT peptide array binding signal intensity
1,RVRKTHVPASKRPSG,919

# Target: CaAbp1-D2
# Assay: as above
# Method in brief: as §1
row,Binder,SPOT peptide array binding signal intensity
1,RVRKTHVPASKRPSG,520

# Target: CaBbc1
# Assay: as above
# Method in brief: as §1
row,Binder,SPOT peptide array binding signal intensity
1,RVRKTHVPASKRPSG,188

# Target: CaBem1-D1
# Assay: as above
# Method in brief: as §1
row,Binder,SPOT peptide array binding signal intensity
1,RVRKTHVPASKRPSG,18

# Target: CaBzz1-D1
# Assay: as above
# Method in brief: as §1
row,Binder,SPOT peptide array binding signal intensity
1,RVRKTHVPASKRPSG,30

# Target: CaBzz1-D2
# Assay: as above
# Method in brief: as §1
row,Binder,SPOT peptide array binding signal intensity
1,RVRKTHVPASKRPSG,48.8

# Target: CaCyk3
# Assay: as above
# Method in brief: as §1
row,Binder,SPOT peptide array binding signal intensity
1,RVRKTHVPASKRPSG,7.5

# Target: CaFus1
# Assay: as above
# Method in brief: as §1
row,Binder,SPOT peptide array binding signal intensity
1,RVRKTHVPASKRPSG,200

# Target: CaHof1
# Assay: as above
# Method in brief: as §1
row,Binder,SPOT peptide array binding signal intensity
1,RVRKTHVPASKRPSG,0.5

# Target: CaHse1
# Assay: as above
# Method in brief: as §1
row,Binder,SPOT peptide array binding signal intensity
1,RVRKTHVPASKRPSG,9.75

# Target: CaLsb1
# Assay: as above
# Method in brief: as §1
row,Binder,SPOT peptide array binding signal intensity
1,RVRKTHVPASKRPSG,0.5

# Target: CaLsb4
# Assay: as above
# Method in brief: as §1
row,Binder,SPOT peptide array binding signal intensity
1,RVRKTHVPASKRPSG,33

# Target: CaMyo5
# Assay: as above
# Method in brief: as §1
row,Binder,SPOT peptide array binding signal intensity
1,RVRKTHVPASKRPSG,≤ 0

# Target: CaNbp2
# Assay: as above
# Method in brief: as §1
row,Binder,SPOT peptide array binding signal intensity
1,RVRKTHVPASKRPSG,216

# Target: CaRvs167
# Assay: as above
# Method in brief: as §1
row,Binder,SPOT peptide array binding signal intensity
1,RVRKTHVPASKRPSG,1

# Target: CaRvs167-3
# Assay: as above
# Method in brief: as §1
row,Binder,SPOT peptide array binding signal intensity
1,RVRKTHVPASKRPSG,7.25

# Target: CaSho1
# Assay: as above
# Method in brief: as §1
row,Binder,SPOT peptide array binding signal intensity
1,RVRKTHVPASKRPSG,89

# Target: CaSla1-D1-D2
# Assay: as above
# Method in brief: as §1
row,Binder,SPOT peptide array binding signal intensity
1,RVRKTHVPASKRPSG,112

# Target: CaSla1-D3
# Assay: as above
# Method in brief: as §1
row,Binder,SPOT peptide array binding signal intensity
1,RVRKTHVPASKRPSG,≤ 0

# Target: ScAbp1
# Assay: as above
# Method in brief: as §1
row,Binder,SPOT peptide array binding signal intensity
1,RVRKTHVPASKRPSG,15.5

# Target: ScBbc1
# Assay: as above
# Method in brief: as §1
row,Binder,SPOT peptide array binding signal intensity
1,RVRKTHVPASKRPSG,15.5

# Target: ScBem1-D1
# Assay: as above
# Method in brief: as §1
row,Binder,SPOT peptide array binding signal intensity
1,RVRKTHVPASKRPSG,51

# Target: ScBzz1-D1
# Assay: as above
# Method in brief: as §1
row,Binder,SPOT peptide array binding signal intensity
1,RVRKTHVPASKRPSG,7.5

# Target: ScBzz1-D2
# Assay: as above
# Method in brief: as §1
row,Binder,SPOT peptide array binding signal intensity
1,RVRKTHVPASKRPSG,≤ 0

# Target: ScCyk3
# Assay: as above
# Method in brief: as §1
row,Binder,SPOT peptide array binding signal intensity
1,RVRKTHVPASKRPSG,51

# Target: ScFus1
# Assay: as above
# Method in brief: as §1
row,Binder,SPOT peptide array binding signal intensity
1,RVRKTHVPASKRPSG,117

# Target: ScHof1
# Assay: as above
# Method in brief: as §1
row,Binder,SPOT peptide array binding signal intensity
1,RVRKTHVPASKRPSG,1

# Target: ScHse1
# Assay: as above
# Method in brief: as §1
row,Binder,SPOT peptide array binding signal intensity
1,RVRKTHVPASKRPSG,469

# Target: ScLsb1
# Assay: as above
# Method in brief: as §1
row,Binder,SPOT peptide array binding signal intensity
1,RVRKTHVPASKRPSG,4.5

# Target: ScLsb2
# Assay: as above
# Method in brief: as §1
row,Binder,SPOT peptide array binding signal intensity
1,RVRKTHVPASKRPSG,7

# Target: ScLsb3
# Assay: as above
# Method in brief: as §1
row,Binder,SPOT peptide array binding signal intensity
1,RVRKTHVPASKRPSG,420

# Target: ScLsb4
# Assay: as above
# Method in brief: as §1
row,Binder,SPOT peptide array binding signal intensity
1,RVRKTHVPASKRPSG,5

# Target: ScMyo3
# Assay: as above
# Method in brief: as §1
row,Binder,SPOT peptide array binding signal intensity
1,RVRKTHVPASKRPSG,2

# Target: ScMyo5
# Assay: as above
# Method in brief: as §1
row,Binder,SPOT peptide array binding signal intensity
1,RVRKTHVPASKRPSG,1.5

# Target: ScNbp2
# Assay: as above
# Method in brief: as §1
row,Binder,SPOT peptide array binding signal intensity
1,RVRKTHVPASKRPSG,91.5

# Target: ScPex13
# Assay: as above
# Method in brief: as §1
row,Binder,SPOT peptide array binding signal intensity
1,RVRKTHVPASKRPSG,≤ 0

# Target: ScRvs167
# Assay: as above
# Method in brief: as §1
row,Binder,SPOT peptide array binding signal intensity
1,RVRKTHVPASKRPSG,2.17

# Target: ScSho1
# Assay: as above
# Method in brief: as §1
row,Binder,SPOT peptide array binding signal intensity
1,RVRKTHVPASKRPSG,230

# Target: ScSla1-D1-D2
# Assay: as above
# Method in brief: as §1
row,Binder,SPOT peptide array binding signal intensity
1,RVRKTHVPASKRPSG,510

# Target: ScSla1-D3
# Assay: as above
# Method in brief: as §1
row,Binder,SPOT peptide array binding signal intensity
1,RVRKTHVPASKRPSG,8.5

# Target: SpAbp1-D1
# Assay: as above
# Method in brief: as §1
row,Binder,SPOT peptide array binding signal intensity
1,RVRKTHVPASKRPSG,249

# Target: SpBbc1
# Assay: as above
# Method in brief: as §1
row,Binder,SPOT peptide array binding signal intensity
1,RVRKTHVPASKRPSG,≤ 0

# Target: SpBzz1-D1
# Assay: as above
# Method in brief: as §1
row,Binder,SPOT peptide array binding signal intensity
1,RVRKTHVPASKRPSG,41

# Target: SpBzz1-D2
# Assay: as above
# Method in brief: as §1
row,Binder,SPOT peptide array binding signal intensity
1,RVRKTHVPASKRPSG,≤ 0

# Target: SpCyk3
# Assay: as above
# Method in brief: as §1
row,Binder,SPOT peptide array binding signal intensity
1,RVRKTHVPASKRPSG,≤ 0

# Target: SpHof1
# Assay: as above
# Method in brief: as §1
row,Binder,SPOT peptide array binding signal intensity
1,RVRKTHVPASKRPSG,89.5

# Target: SpHof1-2
# Assay: as above
# Method in brief: as §1
row,Binder,SPOT peptide array binding signal intensity
1,RVRKTHVPASKRPSG,≤ 0

# Target: SpHof1-3
# Assay: as above
# Method in brief: as §1
row,Binder,SPOT peptide array binding signal intensity
1,RVRKTHVPASKRPSG,247

# Target: SpHse1
# Assay: as above
# Method in brief: as §1
row,Binder,SPOT peptide array binding signal intensity
1,RVRKTHVPASKRPSG,112

# Target: SpLsb1
# Assay: as above
# Method in brief: as §1
row,Binder,SPOT peptide array binding signal intensity
1,RVRKTHVPASKRPSG,3.75

# Target: SpLsb4
# Assay: as above
# Method in brief: as §1
row,Binder,SPOT peptide array binding signal intensity
1,RVRKTHVPASKRPSG,224

# Target: SpMyo1
# Assay: as above
# Method in brief: as §1
row,Binder,SPOT peptide array binding signal intensity
1,RVRKTHVPASKRPSG,4.25

# Target: SpNbp2
# Assay: as above
# Method in brief: as §1
row,Binder,SPOT peptide array binding signal intensity
1,RVRKTHVPASKRPSG,78

# Target: SpPex13
# Assay: as above
# Method in brief: as §1
row,Binder,SPOT peptide array binding signal intensity
1,RVRKTHVPASKRPSG,2

# Target: SpRvs167
# Assay: as above
# Method in brief: as §1
row,Binder,SPOT peptide array binding signal intensity
1,RVRKTHVPASKRPSG,1.17

# Target: SpSla1-D1-D2
# Assay: as above
# Method in brief: as §1
row,Binder,SPOT peptide array binding signal intensity
1,RVRKTHVPASKRPSG,4

# Target: SpSla1-D3
# Assay: as above
# Method in brief: as §1
row,Binder,SPOT peptide array binding signal intensity
1,RVRKTHVPASKRPSG,≤ 0
